The panel holds about 83,000 compounds, 20% with a hit somewhere; the sample as a whole holds those more often.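 48-hour exposure, single concentration, 96-well plates; percent growth endpoint where 0 means no net growth. Active: below 10.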 Active and inactive are the calls of the source.
Experiments:
Test in all cases: NCI-60 one-dose screen, 48 h (100 = growth as untreated, 0 = no growth, -100 = all killed)
Conditions in all cases: 10 µM unless noted
NCI-H226 lung = tested on: NCI-H226 lung
NCI-H322M lung = tested on: NCI-H322M lung
HOP-62 NSCLC = tested on: HOP-62 NSCLC
NCI-H460 lung = tested on: NCI-H460 lung
HOP-92 NSCLC = tested on: HOP-92 NSCLC
NCI-H522 lung = tested on: NCI-H522 lung
A549/ATCC NSCLC = tested on: A549/ATCC NSCLC
786-0 renal = tested on: 786-0 renal
COLO 205 colon = tested on: COLO 205 colon
DU-145 prostate = tested on: DU-145 prostate
K-562 leukemia = tested on: K-562 leukemia
MALME-3M melanoma = tested on: MALME-3M melanoma
MDA-MB-231 breast = tested on: MDA-MB-231 breast
RXF 393 renal = tested on: RXF 393 renal
SF-268 CNS = tested on: SF-268 CNS
SF-295 CNS = tested on: SF-295 CNS
SF-539 CNS = tested on: SF-539 CNS
UACC-257 melanoma = tested on: UACC-257 melanoma
M14 melanoma = tested on: M14 melanoma

Measured: growth

C1CN(SSN2CCOCC2)CCO1
inactive: NCI-H226 lung 26.5% [100 µM] | NCI-H322M lung 59.3% [100 µM] | HOP-62 NSCLC 91.9% [100 µM] | NCI-H460 lung 10.8% [100 µM] | A549/ATCC NSCLC 35.7% [100 µM] | K-562 leukemia 15.2% [100 µM] | UACC-257 melanoma 49.6% [100 µM]
active: HOP-92 NSCLC -0.94% [100 µM] | NCI-H522 lung -53.1% [100 µM] | 786-0 renal -93% [100 µM] | COLO 205 colon -70% [100 µM] | DU-145 prostate 3.92% [100 µM] | MALME-3M melanoma -53.1% [100 µM] | MDA-MB-231 breast -79.4% [100 µM] | RXF 393 renal -62.6% [100 µM] | SF-268 CNS -78.9% [100 µM] | SF-295 CNS 5.96% [100 µM] | SF-539 CNS -37.6% [100 µM] | M14 melanoma -7.16% [100 µM]

N#CC1=C(N)Oc2c(c(=O)[nH]c3ccc(Cl)cc23)C12C(=O)c1ccccc1C2=O
inactive: NCI-H226 lung 88.2% | NCI-H322M lung 93% | HOP-62 NSCLC 88.2% | NCI-H460 lung 92.5% | HOP-92 NSCLC 98.6% | NCI-H522 lung 105% | A549/ATCC NSCLC 93.6% | 786-0 renal 96.4% | COLO 205 colon 110% | DU-145 prostate 106% | K-562 leukemia 126% | MALME-3M melanoma 95% | MDA-MB-231 breast 90.3% | RXF 393 renal 101% | SF-268 CNS 92% | SF-295 CNS 104% | SF-539 CNS 92.3% | UACC-257 melanoma 101% | M14 melanoma 97.8%

CC(C)c1ccc(C(=O)Nc2nc3ccc(O)c(CN(C)C)c3s2)cc1
inactive: NCI-H226 lung 97.1% | NCI-H322M lung 81.9% | HOP-62 NSCLC 93.4% | NCI-H460 lung 59.5% | HOP-92 NSCLC 81.7% | NCI-H522 lung 79.4% | A549/ATCC NSCLC 80.6% | 786-0 renal 89.9% | COLO 205 colon 84.7% | DU-145 prostate 63.1% | MALME-3M melanoma 71.4% | MDA-MB-231 breast 44.8% | RXF 393 renal 97.4% | SF-268 CNS 87.2% | SF-295 CNS 96.3% | SF-539 CNS 69% | UACC-257 melanoma 50.9% | M14 melanoma 26.8%
active: K-562 leukemia 1.54%

O=C(/C=C/c1ccco1)Nc1ncc(Cc2cccc(C(F)(F)F)c2)s1
active: HOP-62 NSCLC 1.31% | NCI-H460 lung -0.329% | NCI-H522 lung -15% | COLO 205 colon -47.5% | K-562 leukemia 4.59% | MALME-3M melanoma 5.43% | RXF 393 renal -8.57% | SF-295 CNS -20.5% | SF-539 CNS -39.8% | M14 melanoma -10.2%
inactive: NCI-H226 lung 33.2% | NCI-H322M lung 30.4% | HOP-92 NSCLC 64.3% | A549/ATCC NSCLC 11.6% | 786-0 renal 12.6% | DU-145 prostate 10.5% | MDA-MB-231 breast 25.5% | SF-268 CNS 33.2% | UACC-257 melanoma 25.4%

c1csc(-c2ccc(CNc3c4ccccc4nc4ccccc34)cc2)c1
inactive: NCI-H226 lung 69% | NCI-H322M lung 50.6% | HOP-62 NSCLC 54.6% | NCI-H460 lung 12.9% | NCI-H522 lung 28.9% | A549/ATCC NSCLC 26.7% | 786-0 renal 30.1% | DU-145 prostate 61.7% | MDA-MB-231 breast 38.3% | SF-268 CNS 62.9% | SF-295 CNS 15.8% | SF-539 CNS 12.5%
active: HOP-92 NSCLC -2.1% | COLO 205 colon 5.13% | K-562 leukemia -39.9% | MALME-3M melanoma -82% | RXF 393 renal -14.3% | UACC-257 melanoma -37.4% | M14 melanoma -74.4%

CCCCCC(/C=N\NC(=S)N/N=C/C(=C/c1ccccc1)CCCCC)=C\c1ccccc1
inactive: NCI-H226 lung 89.8% | NCI-H322M lung 61.3% | HOP-62 NSCLC 72.7% | NCI-H460 lung 57.8% | HOP-92 NSCLC 15.8% | NCI-H522 lung 40.4% | A549/ATCC NSCLC 74.8% | 786-0 renal 79.9% | COLO 205 colon 97.2% | DU-145 prostate 88.7% | K-562 leukemia 19.8% | MALME-3M melanoma 93.4% | MDA-MB-231 breast 65.6% | RXF 393 renal 74.8% | SF-268 CNS 68% | SF-295 CNS 45.7% | SF-539 CNS 82.4% | UACC-257 melanoma 98.1% | M14 melanoma 77.8%

CC(=O)Oc1ccc(C)cc1C
inactive: NCI-H226 lung 107% | NCI-H322M lung 108% | HOP-62 NSCLC 105% | NCI-H460 lung 115% | HOP-92 NSCLC 105% | NCI-H522 lung 101% | A549/ATCC NSCLC 100% | 786-0 renal 100% | COLO 205 colon 125% | DU-145 prostate 110% | K-562 leukemia 101% | MALME-3M melanoma 104% | MDA-MB-231 breast 104% | RXF 393 renal 114% | SF-268 CNS 104% | SF-295 CNS 106% | SF-539 CNS 99% | UACC-257 melanoma 106% | M14 melanoma 103%

COC1=CC(c2ccc[nH]2)=N/C1=C\c1[nH]c(C)c(CC(=O)OCc2ccccc2)c1CCC(=O)OCc1ccccc1
active: NCI-H226 lung -12.8% | HOP-62 NSCLC -22.2% | HOP-92 NSCLC -26.1% | NCI-H522 lung -48.5% | A549/ATCC NSCLC 5.29% | 786-0 renal -56.2% | COLO 205 colon -45.6% | K-562 leukemia -11.3% | MALME-3M melanoma -62.1% | MDA-MB-231 breast -44.5% | RXF 393 renal -42.6% | SF-268 CNS -2.4% | SF-295 CNS -62.3% | SF-539 CNS -78.1% | UACC-257 melanoma -46% | M14 melanoma -78.2%
inactive: NCI-H322M lung 34.7% | NCI-H460 lung 12.2% | DU-145 prostate 11.8%
